NOD2 RIPK2 PPI: inhibitors of human NOD2-RIPK2 interaction; inhibition, % at 4.98 µM; AID 624267; O43353; hit rate 0.38% among 360,000; CHO BLA complementation NOD2-RIPK2, CCF4 ratio; in the data active = inhibition above about 21%;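 also: 0% = vehicle only and 100% = reference blocker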
Target sequence (O43353 whole entry, looked up): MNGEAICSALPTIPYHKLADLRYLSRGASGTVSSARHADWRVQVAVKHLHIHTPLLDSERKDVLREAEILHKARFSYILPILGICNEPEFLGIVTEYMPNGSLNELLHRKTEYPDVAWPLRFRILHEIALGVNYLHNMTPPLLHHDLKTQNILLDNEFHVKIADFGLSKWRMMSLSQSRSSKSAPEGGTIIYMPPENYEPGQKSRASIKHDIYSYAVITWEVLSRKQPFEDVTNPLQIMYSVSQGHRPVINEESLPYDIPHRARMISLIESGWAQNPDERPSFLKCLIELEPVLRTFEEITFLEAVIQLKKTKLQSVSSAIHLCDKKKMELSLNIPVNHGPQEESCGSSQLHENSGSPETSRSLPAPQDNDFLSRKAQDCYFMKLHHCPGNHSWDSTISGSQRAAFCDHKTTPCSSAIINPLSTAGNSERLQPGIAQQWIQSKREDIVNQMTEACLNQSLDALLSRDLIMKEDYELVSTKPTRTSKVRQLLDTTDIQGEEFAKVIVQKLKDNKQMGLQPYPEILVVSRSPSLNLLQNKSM
Myeloid diff MLP: myeloid differentiation induction; hit rate 1% among 360,000; ER-HoxA9 myeloid progenitors, lysozyme-GFP differentiation, flow cytometry; calls only at 10 µM; AID 624256;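 active = normalized GFP-positive differentiation at or above the plate's own cutoff, the solvent-only control mean plus 3 SD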;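 also: cells exposed to compound for four days before flow analysis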
TLR4 MyD88 comp: inhibitors of human TLR4-MyD88 binding. O00206+Q99836. HeLa CL3-4 TLR4/MyD88 BLA complementation, FRET ratio. inhibition, % at 8.4 µM. hit rate 0.18% among 200,000. AID 861; in the data active = inhibition above about 25%;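 also: 0% = vehicle and 100% = reference inhibitor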
TLR9-MyD88 block: TLR9-MyD88 interaction inhibition; Q9NR96+Q99836; CHO BLA complementation TLR9-MyD88, CCF4 FRET ratio; inhibition, % at 4.98 µM; hit rate 0.21% among 340,000; AID 504734;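 active = inhibition above the mean over all tested compounds plus 3 SD, cut at about 21% in these data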;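 also: 0% = DMSO only wells and 100% = clavulanate BLA inhibitor control wells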
* = called active by the depositor; i = inactive; ? = inconclusive; · = no result shown; + = active, no number; ! = not active in a repeat. Hits are enriched below; roughly 1.5% of the tested compounds scored in any of these assays.

SMILES | NOD2 RIPK2 PPI | Myeloid diff MLP | TLR4 MyD88 comp | TLR9-MyD88 block
O=C1c2ccccc2C(=O)c2c(/C=C/N3CCCCC3)ccnc21 | -3.9 | + | · | -5.2
O=C(CC(=O)c1ccccc1)Nc1ccc([N+](=O)[O-])cc1 | -1.7 | i | · | 2.3
CN(C)c1ccc(-c2ccnc3c2CC(C)(C(=O)Nc2ccc(Cl)c(C(F)(F)F)c2)O3)cc1 (stereo not given) | -0.4 | i | · | ·
O=C(c1ccc(N2CN(C(=O)c3ccco3)c3nc4ccccc4nc32)cc1)N1CCOCC1 | 1.7 | + | -10.3 | -6.4
O=C1c2ccccc2-c2cccnc21 | 6.1 | i | · | -3.0
CC1=Nc2ccccc2/C1=C\c1nc(-c2ccccc2)oc1O | 10.9 | i | -1.1 | 4.8
CCCNC(=O)C1(C)CCCN(Cc2cccc(Oc3ccccc3)c2)C1 (stereo not given) | 3.5 | i | · | ·
COc1ccc(CNC(=O)CSc2nnc3nc(C)cc(C)n23)cc1OC | -15.5 | + | -19.6 | 8.0
CC1(c2ccc3c(c2)OCCO3)NC(=O)N(CC(=O)Nc2ccccc2SCC#N)C1=O (stereo not given) | -2.4 | + | · | -1.6
CC1(C(=O)Nc2ccc3c(c2)OCCO3)CN(S(C)(=O)=O)CC(=O)N1CCc1ccccc1F (stereo not given) | -18.1 | i | · | ·
COc1ccc2c(C=Nc3c(C)n(C)n(-c4ccccc4)c3=O)c(O)n(Cc3ccco3)c(=O)c2c1 | -6.5 | +! | -11.2 | 1.5
O=c1c(=NNc2ccccc2Cl)c(=O)c2ccccc12 | -3.7 | i | 11.0 | -9.8
C#CCNC(=O)C[C@@H]1C[C@@]2(C(=O)OCC)CCCC=C2N(CCC2=CCCCC2)C1=O | 6.7 | i | · | ·
CCN1CCN(Cc2c(O)ccc3c2O/C(=C\C=C\c2ccccc2)C3=O)CC1 | 7.1 | ? | 3.7 | 6.5
O=C(Cn1sc2ccccc2c1=O)Nc1ccccc1 | 17.8 | + | · | 1.3
COc1ccc(-n2nnnc2C(c2ccccc2)N2CCN(C/C=C/c3ccccc3)CC2)cc1 (stereo not given) | -7.7 | i | · | ·
CCCn1nnc(NC(=O)c2cccc(Cl)c2)n1 | -11.0 | i | 8.9 | -10.0
O=C(NCc1ccc(F)cc1)c1cccc2c1C(=O)c1ccc(N3CCC(Cc4ccccc4)CC3)cc1S2(=O)=O | 12.1 | + | · | 13.6
COc1ccc(C(=O)N=C2SC3CS(=O)(=O)CC3N2Cc2ccc(OC)c(OC)c2)cc1 (stereo not given) | 8.2 | i | · | -0.7
O=C1c2ccccc2C(c2nc3ccccc3[nH]2)N1Cc1ccco1 (stereo not given) | -6.7 | i | · | ·
O=C(COc1ccc(S(=O)(=O)N2CCOCC2)cc1)NCCc1ccc(Cl)cc1 | -3.1 | i | · | -3.4
CCCN(CC(=O)Nc1ccccc1C)C(=O)C1CCCN(C(=O)c2ccc(Cl)cc2)C1 (stereo not given) | -7.4 | + | · | -0.4
O=C(CCS(=O)(=O)c1ccccc1)Nc1nc(-c2cccs2)cs1 | 8.8 | + | 13.4 | -2.6
COc1ccc(NC(=S)N(CCc2c(C)[nH]c3ccc(C)cc23)Cc2cccnc2)cc1 | 5.5 | i | 5.3 | -3.0
Cc1nc(-c2ccccc2)sc1-c1nc(-c2cccnc2)ncc1S(=O)(=O)c1ccccc1 | -2.2 | + | 4.2 | 1.1
SMILES | NOD2 RIPK2 PPI | Myeloid diff MLP | TLR4 MyD88 comp | TLR9-MyD88 block
CCOC(=O)N(C)c1c(CC)nc2c(OCc3ccccc3)cccn12 | -4.3 | i | · | ·
CCN1CCc2c(sc(NC(=O)c3ccc(S(=O)(=O)N4CCCC4)cc3)c2C(=O)NC)C1 | -21.0 | i | · | -8.7
Cc1cccc(C)c1NC(=O)C(c1cc2ccccc2o1)N1CCN(C)CC1 (stereo not given) | -6.3 | i | · | ·
CC(/C=C/c1ccc(N(C)C)cc1)=N\N=C1\NC(=O)CC(C(=O)Nc2ccccc2)S1 (stereo not given) | -0.8 | i | -0.7 | 2.4
C#CCOCCOCCOCCNc1nc(N2CCN(C(=O)CCCCCCCCCCNC(=O)[C@H](CCC(=O)O)n3cc(CCCCCN)nn3)CC2)nc(N2CCN(C(=O)CCCCCCCCCCNC(=O)[C@@H]([C@H](C)O)n3cc(C)nn3)CC2)n1 | 12.4 | i | · | 1.6
CCCS(=O)(=O)NC(=O)C1(C)CCCN(C(=O)c2ccccc2OC(F)(F)F)C1 (stereo not given) | -19.3 | i | · | ·
COc1ccc(C(=O)Nc2ccc(N3CCCC3)cc2)cc1 | -13.5 | + | -5.1 | 3.7
Nc1c(C(=O)O)sc2nc(-c3ccccc3)cc(-c3ccc(F)cc3)c12 | -7.1 | + | · | -8.0
COc1ccc(/C=C/C(=O)c2ccc(O)cc2)cc1CN1CCOCC1 | 0.0 | + | 8.1 | 0.3
Cc1ccccc1S(=O)(=O)NC(=O)C1(C)CCN1C(=O)C1(c2ccccc2)CC1 (stereo not given) | 11.1 | i | · | ·
COc1cccc(-c2ccc(CN3C(C(C)C)C(=O)N(Cc4cn(CCC5OCCO5)nn4)CCS3(=O)=O)cc2)c1OC (stereo not given) | 1.2 | i | · | ·
CC(C)(C)c1ccc(CNC(=O)c2ccc3c(c2)NC(=O)CO3)cc1 | 7.1 | + | 8.4 | 0.9
CC(=O)Nc1cccc(-c2ccnc3c2CC(C)(C(=O)NCc2ccc(F)c(F)c2)O3)c1 (stereo not given) | 6.2 | + | · | ·
N#Cc1ccc(-c2ccccc2)nc1SCC(=O)c1cccc(Cl)c1 | 8.1 | + | 18.1 | 18.4
Cc1oc(-c2ccccc2F)nc1CS(=O)(=O)CC(=O)NC1CCCC1 | -1.9 | i | -3.2 | -0.9
Cn1c2ccccc2c(=O)c2ccc(NCCc3cccs3)cc21 | -4.1 | + | · | 5.7
CNc1cncc(-c2ccc(CN3CCOCC3)cc2)n1 | -12.7 | i | · | ·
Cc1ccc2ncc(S(=O)(=O)c3ccccc3)c(N3CCCCC3C)c2c1 (stereo not given) | -7.9 | + | · | 5.5
COc1ccc(C2=CC3=C(Br)C(=O)C(C)(OC(=O)c4ccco4)C(=O)C3=CO2)cc1 (stereo not given) | 1.8 | + | · | -4.6
Cc1ccc(NC(=O)N2CCC(NC(=O)c3ccco3)CC2)cc1 | -1.0 | + | · | -5.6
O=C(NCc1ccco1)c1cccc2c1C(=O)c1ccc(N3CCC(N4CCCCC4)CC3)cc1S2(=O)=O | 1.9 | i | · | -2.4
CCOC(=O)CC1(C)Sc2ccccc2N1S(=O)(=O)c1ccc(C)cc1 (stereo not given) | -15.3 | i | · | ·
CN(C)S(=O)(=O)c1ccc(N=Cc2c(C(F)(F)F)[nH]n(C)c2=O)cc1 | -9.0 | + | 2.2 | 2.7
CSCCC(C(=O)NCc1ccccc1)n1c(C2CCN(C(C)=O)CC2)nc2ccccc21 (stereo not given) | 1.4 | i | · | ·
O=C1NC(=S)N/C1=C\c1ccccc1OCc1ccc(C(=O)O)cc1 | -11.1 | i | · | -4.7
SMILES | NOD2 RIPK2 PPI | Myeloid diff MLP | TLR4 MyD88 comp | TLR9-MyD88 block
Cc1noc(C)c1-c1ccc(C(=O)Nc2cccc(C(F)(F)F)c2)c2occc12 | -1.9 | i | · | ·
CCCCn1nnnc1C1(C)CCC(=O)N1CCCN1CCOCC1 (stereo not given) | -7.5 | i | · | ·
Cc1ccc(O)c(C(=O)c2cnc3c(c2)COc2ccccc2-3)c1 | -5.0 | + | -9.3 | 12.2
COc1ccc(N2CCN(C(=O)COC(=O)/C=C/c3ccc(C(F)(F)F)cc3)CC2)cc1 | -6.8 | + | · | 6.0
O=C(Cc1ccc(F)cc1)N1CCN(c2ccc([N+](=O)[O-])cc2)CC1 | 5.8 | + | · | -10.9
O=C(CN1CCN(c2ccc(F)cc2)CC1)c1ccc(O)cc1O | -5.5 | + | · | -6.6
COc1ccc(N2C[C@H](CSC)[C@@H](CC(=O)Nc3ccc(Br)cc3)C2=O)cc1 | 4.3 | i | · | -6.5
